Compounds with a hit are over-represented: about 3.5% of the library has one in this group of screens.
BoNT-A LC inh2 = BoNT A light chain protease inhibition; inhibition, % at 10 µM; AID 588499; hit rate 0.17% among 360,000; multiplex microsphere protease substrate cleavage, flow cytometry; note: plate controls were buffer without enzyme for full effect and enzyme alone for no effect
Autofluor counter = counter-screen for toxin protease inhibitors: compound fluorescence. compound autofluorescence counterscreen, microsphere flow cytometry; stronger effect = higher value. fluorescence intensity (no concentration beside the values). hit rate 3.1% among 360,000; in the data active = fluorescence intensity above about 16000; inconclusive = no clear call, values can overlap the other calls
Anthrax LF prot = blocks Bacillus anthracis lethal factor protease | inhibition, % at 10 µM | multiplex microsphere protease cleavage assay, LF | hit rate 0.12% among 360,000; note: plate controls were buffer without enzyme for full effect and enzyme alone for no effect
Target sequence (P15917 whole entry, looked up): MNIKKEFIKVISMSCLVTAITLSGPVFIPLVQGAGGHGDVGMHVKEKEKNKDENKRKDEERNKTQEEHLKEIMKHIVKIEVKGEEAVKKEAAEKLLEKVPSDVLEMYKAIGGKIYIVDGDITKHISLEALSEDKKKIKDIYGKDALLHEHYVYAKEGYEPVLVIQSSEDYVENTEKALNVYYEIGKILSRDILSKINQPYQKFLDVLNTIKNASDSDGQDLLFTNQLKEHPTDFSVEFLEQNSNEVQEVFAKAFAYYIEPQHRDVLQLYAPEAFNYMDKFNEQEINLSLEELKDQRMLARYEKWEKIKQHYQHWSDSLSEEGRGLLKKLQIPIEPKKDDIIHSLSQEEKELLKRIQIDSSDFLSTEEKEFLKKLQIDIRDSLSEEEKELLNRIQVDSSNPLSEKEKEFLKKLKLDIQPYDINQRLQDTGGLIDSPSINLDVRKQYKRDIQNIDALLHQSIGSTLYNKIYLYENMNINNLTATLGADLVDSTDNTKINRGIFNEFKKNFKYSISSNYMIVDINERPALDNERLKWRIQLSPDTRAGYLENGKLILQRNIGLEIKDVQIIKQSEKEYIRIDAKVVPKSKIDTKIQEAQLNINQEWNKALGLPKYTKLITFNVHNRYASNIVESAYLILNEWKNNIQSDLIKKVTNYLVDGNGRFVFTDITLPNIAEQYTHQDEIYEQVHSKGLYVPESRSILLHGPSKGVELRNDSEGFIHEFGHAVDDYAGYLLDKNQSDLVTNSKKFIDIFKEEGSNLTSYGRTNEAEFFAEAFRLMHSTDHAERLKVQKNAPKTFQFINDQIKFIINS
BoNT F protease = blocks Botulinum neurotoxin F light chain protease; Multiplex microsphere protease cleavage assay, flow cytometry; AID 588497; hit rate 0.22% among 360,000; inhibition, % at 10 µM; in the data active = inhibition above about 35%, passing the limit was not always enough; inconclusive = no clear call, values can overlap the other calls; note: plate controls were buffer without enzyme for full effect and enzyme alone for no effect
* = called active by the depositor; ? = inconclusive; ! = not active in a repeat. Cut-off read from the data, not from the text of the source, unless noted: active = inhibition above about 30%; inconclusive = no clear call, values can overlap the other calls; inactive = below that.

SMILES | BoNT-A LC inh2 | Autofluor counter | Anthrax LF prot | BoNT F protease
CC(C)N(C)c1ncnc2c1ncn2[C@H]1CN(Cc2ccc(-c3ccccc3)cc2)C[C@@H](CO)O1 | -1.7 | 3902 | -8.6 | -23.8
O=C(/C=C/c1ccccc1Cl)NCCc1ccccc1 | ? | 21242* | -0.2 | -1.7
COC(=O)c1ccc(NC(=O)Cc2ccccc2)cc1 | -0.3 | 9743 | 11.5 | -2.8
COc1ccc(-c2cc(C(=O)N3CCN(c4ccccn4)CC3)c3ccccc3n2)cc1 | -1.0 | 11887 | -0.9 | -5.5
Cc1ccccc1CSc1nnc(NC(=O)C2COc3ccccc3O2)s1 (stereo not drawn) | 5.4 | 20631* | -15.7 | 4.2
Cc1ccc(C)c(OCCn2cc(/C=C(\C#N)C(=O)NCc3cccs3)c3ccccc32)c1 | 2.2 | 22488* | -2.0 | 2.7
CC(NC(=O)CSc1ncnc2nc[nH]c12)c1ccccc1 (stereo not drawn) | 1.2 | 21770* | -5.6 | 4.0
CCOc1ccc(S(=O)(=O)NCCC(=O)N2CC=C(c3ccccc3)CC2)cc1 | 0.8 | 6243 | 3.8 | -5.8
O=C(CSc1nnc2n1CCCN2C(=S)Nc1ccc(Cl)cc1)c1ccccc1 | 3.8 | 20424* | 0.0 | 6.3
CC1(C)NC(=O)N(CC(O)COc2ccc(-c3ccc(C#N)cc3)cc2)C1=O (stereo not drawn) | ? | 19940* | -8.8 | 5.9
CCC(C)NC(=O)C1CCN(S(=O)(=O)c2cccs2)CC1 (stereo not drawn) | 0.0 | 9450 | 0.4 | -0.5
CCN1CCN(C(=O)CN(Cc2ccccc2)S(C)(=O)=O)CC1 | -0.6 | 3460 | -2.8 | 4.2
COc1ccc(C(=O)Nc2nc(N)n(-c3ccccc3)n2)cc1OC | -1.5 | 4050 | 0.5 | ?
CCOC(=O)c1sc(NC(=O)Cn2nnc3sc4c(c3c2=O)CCCC4)nc1C | 0.6 | 9332 | 2.3 | -1.2
Clc1ccc(-n2ncc3c(NCc4ccccn4)ncnc32)cc1 | 6.7 | 19639* | -21.1 | 10.2
O=C(Nc1ccc(Cl)cc1C(=O)c1ccccc1)c1ccco1 | -1.0 | 7038 | 5.1 | -8.8
COCC(=O)Nc1ccccc1C(=O)Nc1ccc(OC)cc1 | 0.6 | 22328* | -1.5 | 2.4
O=C(NCc1cccnc1)c1nc(-c2ccccc2)n(-c2ccccc2)n1 | -2.6 | 6217 | -2.6 | -6.7
Cc1cc(NC(=O)Cn2nnc3sc4c(c3c2=O)CCCC4)no1 | -3.8 | 17027* | -5.3 | -5.6
c1ccc2[nH]c(-c3ccnc4ccccc34)nc2c1 | 0.0 | 17421*! | -0.4 | -5.0
O=C(NCCC1=CCCCC1)c1cnc2n(c1=O)CCS2 | -3.2 | 24855* | -9.0 | -3.4
COc1ccc(OC)c(N2C(=O)NC(=O)C3(Cc4cc(C)ccc4N(C)C3)C2=O)c1 (stereo not drawn) | 0.3 | 16331* | -1.5 | 1.6
CCCCN(CC(=O)Nc1c(C)cccc1CC)C(=O)SCC | 0.4 | 2756 | -0.4 | 0.7
Cc1ccc(-c2cc(C(=O)N3CCN(C(=O)c4ccco4)CC3)no2)cc1 | 1.4 | 20055* | -5.4 | 0.9
C=CCN1CC(c2nc3ccccc3n2CCOc2ccccc2)CC1=O (stereo not drawn) | -1.8 | 22558* | 0.1 | -3.5
SMILES | BoNT-A LC inh2 | Autofluor counter | Anthrax LF prot | BoNT F protease
O=C(O)c1cc[c]([Hg][Cl])cc1 | 60.3* | 9321 | -22.5 | -4.2
COc1ccc(CC(=O)Oc2ccc(C(C)C)cc2)cc1S(=O)(=O)N1CCOCC1 | -2.8 | 6478 | -1.3 | -0.9
COc1c(F)c(F)c(C(=O)Nc2ccc(N3CCN(C(C)=O)CC3)c(Cl)c2)c(F)c1F | ? | 17323* | -4.9 | -7.4
O=C(c1ccccc1)N1N=C(C(F)(F)F)CC1(O)c1ccc(F)cc1 (stereo not drawn) | -1.2 | 3913 | -2.5 | -0.6
CC(C)NC(=O)CCNS(=O)(=O)c1ccc(Br)cc1 | -2.6 | 24137* | -1.0 | -2.8
NC(=O)c1ccccc1N/C=C1\CCCCC1=O | 0.9 | 2380 | 1.4 | -1.9
CSc1cccc(NC(=O)CN(C)S(=O)(=O)c2cnc[nH]2)c1 | 1.5 | 4102 | 0.7 | 6.1
COn1c(-c2ccccc2)c(C=O)c2ccccc21 | -102.2 | 37117* | -70.9 | ?
Cc1cc(C)cc(Nc2nc(-c3ccc(S(=O)(=O)N4CCCC4)cc3)cs2)c1 | -1.5 | 1864 | -1.7 | -16.1
CCn1c(SCC(=O)C(C)(C)C)nnc1-c1ccccn1 | -0.6 | 5314 | 2.3 | -6.4
Cc1cc(/C=C2\NC(=S)N(C)C2=O)ccc1N1CCCC1 | 4.7 | 6349 | 4.7 | 8.6
CNC(=O)COC(=O)c1cc2c(C)nn(-c3ccc(F)cc3)c2s1 | -1.2 | 16925* | -0.6 | -3.1
Cc1ccc(S(=O)(=O)N2CCOCC2)cc1NC(=O)COC(=O)COc1ccc(C#N)cc1 | 0.1 | 2882 | 0.6 | 2.0

Screening results as filed in PubChem.
